# Tests used:
# Details in all cases: Compound Concentration (nM):1000
# [1] = system: INSRR
# [2] = system: INSR
# [3] = system: IRAK1
# [4] = system: IRAK3
# [5] = system: IRAK4
# [6] = system: ITK
# [7] = system: JAK1(JH1domain-catalytic)
# [8] = system: JAK1(JH2domain-pseudokinase)
# [9] = system: JAK2(JH1domain-catalytic)
# [10] = system: JAK3(JH1domain-catalytic)
# 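Further: KINOMEscan scanMAX binding as percent activity remaining versus control; lower means stronger binding.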
smiles,measurement,setting,value
COc1ccccc1-c1cc(/C=C2\C(=O)Nc3ncc(Br)cc32)cc(Br)c1O [GW442130X],Percent Control,[1],100%
same,Percent Control,[2],87%
same,Percent Control,[3],74%
same,Percent Control,[4],100%
same,Percent Control,[5],85%
same,Percent Control,[6],100%
same,Percent Control,[7],100%
same,Percent Control,[8],100%
same,Percent Control,[9],82%
same,Percent Control,[10],55%
CCS(=O)(=O)c1ccc(OC)c(Nc2ncc(-c3cccc(OC)c3)o2)c1 [GW580509X],Percent Control,[1],100%
same,Percent Control,[2],95%
same,Percent Control,[3],90%
same,Percent Control,[4],100%
same,Percent Control,[5],100%
same,Percent Control,[6],100%
same,Percent Control,[7],100%
same,Percent Control,[8],97%
same,Percent Control,[9],94%
same,Percent Control,[10],62%
NS(=O)(=O)c1ccc(Nc2ncc(-c3ccccc3)o2)cc1 [GW572399X],Percent Control,[1],100%
same,Percent Control,[2],100%
same,Percent Control,[3],99%
same,Percent Control,[4],100%
same,Percent Control,[5],100%
same,Percent Control,[6],90%
same,Percent Control,[7],100%
same,Percent Control,[8],87%
same,Percent Control,[9],100%
same,Percent Control,[10],71%
CN(C)c1cc2c(Nc3ccc4c(cnn4Cc4ccccc4)c3)ncnc2cn1 [GW282974X],Percent Control,[1],100%
same,Percent Control,[2],63%
same,Percent Control,[3],100%
same,Percent Control,[4],100%
same,Percent Control,[5],100%
same,Percent Control,[6],87%
same,Percent Control,[7],100%
same,Percent Control,[8],92%
same,Percent Control,[9],100%
same,Percent Control,[10],99%
Cc1cc(O)cc(C)c1/C=C/c1cncc(C(N)=O)c1 [GW435821X],Percent Control,[1],100%
same,Percent Control,[2],93%
same,Percent Control,[3],100%
same,Percent Control,[4],100%
same,Percent Control,[5],100%
same,Percent Control,[6],94%
same,Percent Control,[7],100%
same,Percent Control,[8],59%
same,Percent Control,[9],92%
same,Percent Control,[10],100%
Cl.O=C(O[C@H]1CN[C@H](C#Cc2cc3ncnc(Nc4ccc5c(cnn5Cc5ccccc5)c4)c3s2)C1)N1CCOCC1 [GSK200398A],Percent Control,[1],100%
same,Percent Control,[2],77%
same,Percent Control,[3],100%
same,Percent Control,[4],77%
same,Percent Control,[5],96%
same,Percent Control,[6],100%
same,Percent Control,[7],96%
same,Percent Control,[8],91%
same,Percent Control,[9],99%
same,Percent Control,[10],90%
Cl.O=C(Nc1ccc(Oc2ccc3[nH]c(NC(=O)c4ccccc4)nc3c2)cc1)Nc1cc(C(F)(F)F)ccc1F [GW709042A],Percent Control,[1],100%
same,Percent Control,[2],85%
same,Percent Control,[3],89%
same,Percent Control,[4],100%
same,Percent Control,[5],86%
same,Percent Control,[6],100%
same,Percent Control,[7],99%
same,Percent Control,[8],96%
same,Percent Control,[9],100%
same,Percent Control,[10],77%
CC1=C(C(=O)Nc2ccc3[nH]ncc3c2)C(c2ccc(Cl)c(Cl)c2)CC(=O)N1 (centres unmarked) [GSK299115A],Percent Control,[1],100%
same,Percent Control,[2],100%
same,Percent Control,[3],88%
same,Percent Control,[4],56%
same,Percent Control,[5],100%
same,Percent Control,[6],74%
same,Percent Control,[7],41%
same,Percent Control,[8],86%
same,Percent Control,[9],13%
same,Percent Control,[10],9.3%
CCn1c(-c2nonc2N)nc2c(C#CC(C)(C)O)nc(OCCNC)cc21.Cl [GSK949675],Percent Control,[1],100%
same,Percent Control,[2],100%
same,Percent Control,[3],92%
same,Percent Control,[4],100%
same,Percent Control,[5],88%
same,Percent Control,[6],100%
same,Percent Control,[7],100%
same,Percent Control,[8],100%
same,Percent Control,[9],96%
same,Percent Control,[10],87%
Nc1ncnc2occ(-c3ccc(NC(=O)Nc4cc(C(F)(F)F)ccc4F)cc3)c12 [GW770249X],Percent Control,[1],100%
same,Percent Control,[2],90%
same,Percent Control,[3],95%
same,Percent Control,[4],100%
same,Percent Control,[5],100%
same,Percent Control,[6],100%
same,Percent Control,[7],79%
same,Percent Control,[8],80%
same,Percent Control,[9],62%
same,Percent Control,[10],100%
O=C(Nc1n[nH]c2nc(-c3ccc(O)cc3)c(Br)cc12)C1CC1 [SB-725317],Percent Control,[1],100%
same,Percent Control,[2],100%
same,Percent Control,[3],56%
same,Percent Control,[4],100%
same,Percent Control,[5],89%
same,Percent Control,[6],100%
same,Percent Control,[7],60%
same,Percent Control,[8],63%
same,Percent Control,[9],24%
same,Percent Control,[10],6.9%
NS(=O)(=O)c1ccc(N/N=C2\C(=O)Nc3ccc(-c4cnco4)cc32)cc1 [GW276655],Percent Control,[1],83%
same,Percent Control,[2],73%
same,Percent Control,[3],79%
same,Percent Control,[4],100%
same,Percent Control,[5],90%
same,Percent Control,[6],93%
same,Percent Control,[7],100%
same,Percent Control,[8],31%
same,Percent Control,[9],54%
same,Percent Control,[10],16%
COc1ccc2c(-c3ccnc(Nc4cccc(OC(F)(F)F)c4)n3)cnn2n1 [GW810372X],Percent Control,[1],100%
same,Percent Control,[2],90%
same,Percent Control,[3],19%
same,Percent Control,[4],80%
same,Percent Control,[5],100%
same,Percent Control,[6],100%
same,Percent Control,[7],100%
same,Percent Control,[8],7.5%
same,Percent Control,[9],62%
same,Percent Control,[10],65%
COc1cc(N2CCN(C(C)C)CC2)ccc1Nc1nc(Nc2ccc(F)cc2C(=O)NC[C@@H](O)CO)c2cc[nH]c2n1 [GSK1392956A],Percent Control,[1],1.4%
same,Percent Control,[2],1.1%
same,Percent Control,[3],90%
same,Percent Control,[4],86%
same,Percent Control,[5],89%
same,Percent Control,[6],100%
same,Percent Control,[7],94%
same,Percent Control,[8],89%
same,Percent Control,[9],100%
same,Percent Control,[10],88%
COc1ccc2[nH]c3c4[nH]c5ccc(OC)cc5c4c4c(c3c2c1)C(=O)NC4=O [GW296115X],Percent Control,[1],95%
same,Percent Control,[2],66%
same,Percent Control,[3],94%
same,Percent Control,[4],66%
same,Percent Control,[5],76%
same,Percent Control,[6],89%
same,Percent Control,[7],100%
same,Percent Control,[8],39%
same,Percent Control,[9],84%
same,Percent Control,[10],47%
COC(=O)Nc1nc2ccc(Oc3ccc(NC(=O)Nc4cc(C(F)(F)F)ccc4F)cc3)cc2s1.Cl [GW693917A],Percent Control,[1],100%
same,Percent Control,[2],68%
same,Percent Control,[3],97%
same,Percent Control,[4],100%
same,Percent Control,[5],90%
same,Percent Control,[6],74%
same,Percent Control,[7],71%
same,Percent Control,[8],80%
same,Percent Control,[9],57%
same,Percent Control,[10],61%
CN1CCN(C(=O)c2ccc(NC(=O)Nc3ccc(N(C)c4ccnc(Nc5ccc(CS(C)(=O)=O)cc5)n4)cc3)cc2)CC1.Cl [GW830263A],Percent Control,[1],100%
same,Percent Control,[2],61%
same,Percent Control,[3],58%
same,Percent Control,[4],0.1%
same,Percent Control,[5],52%
same,Percent Control,[6],98%
same,Percent Control,[7],76%
same,Percent Control,[8],13%
same,Percent Control,[9],4.7%
same,Percent Control,[10],5.4%
COc1cc(/C=N/Nc2ncnc3[nH]ncc23)ccc1O [GW578748X],Percent Control,[1],100%
same,Percent Control,[2],94%
same,Percent Control,[3],31%
same,Percent Control,[4],100%
same,Percent Control,[5],61%
same,Percent Control,[6],100%
same,Percent Control,[7],100%
same,Percent Control,[8],0.6%
same,Percent Control,[9],47%
same,Percent Control,[10],47%
NS(=O)(=O)c1ccc(N/N=C2\C(=O)Nc3ccc(C(=O)NCCc4c[nH]cn4)cc32)cc1 [GW300660X],Percent Control,[1],100%
same,Percent Control,[2],96%
same,Percent Control,[3],82%
same,Percent Control,[4],100%
same,Percent Control,[5],99%
same,Percent Control,[6],100%
same,Percent Control,[7],100%
same,Percent Control,[8],20%
same,Percent Control,[9],80%
same,Percent Control,[10],64%
Cl.c1ccc(Cc2nc3ccc(Nc4ncnc5ccccc45)cc3[nH]2)cc1 [GR269666A],Percent Control,[1],100%
same,Percent Control,[2],100%
same,Percent Control,[3],100%
same,Percent Control,[4],100%
same,Percent Control,[5],100%
same,Percent Control,[6],100%
same,Percent Control,[7],100%
same,Percent Control,[8],88%
same,Percent Control,[9],100%
same,Percent Control,[10],100%
